Results on one molecule are retold here after PubChem BioAssay (NCATS).

Structures are written as SMILES. Results filed as inconclusive are left out. Calls of active or inactive are those of the source. Unless noted, calls come from the whole dose curve; as a rule, active = well fitted curve in the direction sought with a large enough effect; inconclusive = small, poorly fitted or top-dose-only effect, or another doubt; inactive = no such curve, though single readings can be large; an effect the other way counts as inactive or inconclusive.

Test [1] is described as follows: Confirmation and Secondary Assay for Modulators of Hemoglobin Beta Chain Splicing at IVS2 654 locus (AID 910). Note: % of control where 0% means no effect. In short, it runs like this:
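HeLa cells stably carrying EGFP interrupted by mutant beta-globin IVS2-654 intron (CMV-driven) were treated with compound for 2 days at 37C; corrected splicing was scored as total peak GFP intensity per well (488 nm excitation, 500-520 nm emission).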

The nature of test [2]: Confirmation and Secondary Assay for Modulators of Hemoglobin Beta Chain Splicing at IVS2 705 locus (AID 930).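 Note: HeLa cells stably expressing the EGFP-705 splicing reporter; GFP fluorescence per well restored by corrected splicing of the IVS2-705 intron in EGFP; % of control where 0% means no effect.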 The essentials: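 HeLa cells stably carrying EGFP interrupted by mutant beta-globin intron 2 (IVS2-705) treated 2 days at 37C with compound; 500 nM antisense PNA as control. Correct splicing read as total peak GFP intensity per well by laser-scanning cytometry.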

Test [3] in a line: qHTS Assay for Lipid Storage Modulators (AID 1519; calls by dose curve; for activity change, negative = inhibition: % is set by controls: 0 for no effect and ±100 for the full control effect). To be noted: Drosophila S3 cells, BODIPY lipid droplet/cell ratio, laser cytometry, cells loaded with oleic acid. In short, it runs like this: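 Cells seeded at 5,000 per well were treated with compounds over a concentration series and loaded with oleic acid (400 uM, as added). Lipid droplet fluorescence (488 nm excitation, 500-530 nm channel) was read by laser-scanning cytometry and normalized to 20 uM Triacsin C.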

The nature of test [4]: Confirmatory screen GU Rhodamine qHTS for Zika virus inhibitors qHTS (AID 1347157). Note: potency is the fitted concentration of half-maximal effect; nearly all actives have a fitted effect of over 70% in size. In short, it runs like this:
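Unlinked NS2B/NS3, 25 nM; Rhod110 peptide, 1.5 microM; compounds, up to 114 microM. Reaction run 15 min at RT in 10 mM Tris-HCl pH 8.0, 0.01% Tween 20; kinetic fluorescence change fitted with a 4-parameter Hill model.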
On the technique in general: Quantitative high-throughput screening tests each substance at several concentrations.

Test [5] is described as follows: ZIKV-mCherry secondary qHTS for Zika virus inhibitors (AID 1347158). Note: top concentration of the series differs between compounds. In short, it runs like this:
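After overnight seeding at 37 °C, Vero cells receive compound and then ZIKV-mCherry (MOI 1). Following 48-72 h infection, cells are fixed, counterstained with Hoechst, and imaged; percent infected cells is derived from an mCherry intensity cut-off of 450 RFU.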

Test [6] deals with Zika virus NS2B-NS3 protease (linked construct). As to the kind of experiment: Primary screen NINDS Rhodamine qHTS for Zika virus inhibitors (AID 1347160). Note: potency is the fitted concentration of half-maximal effect; nearly all actives have a fitted effect of over 55% in size. The essentials: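 Purified NS2B-NS3 protease with the NS2B hydrophilic domain joined by a flexible linker (25 nM) in 10 mM Tris-HCl pH 8.0, 0.01% Tween 20, preincubated 15 min at RT with compound; Rhodamine110 peptide substrate 1.5 µM; fluorescence change over 15 min; 4-parameter Hill fit.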

Test [7] is described as follows: Confirmatory screen NINDS Rhodamine qHTS for Zika virus inhibitors (AID 1347161). Note: potency is the fitted concentration of half-maximal effect; nearly all actives have a fitted effect of over 60% in size. The essentials:
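Rhodamine110-peptide cleavage (1.5 µM substrate) by 25 nM linked NS2B-NS3 enzyme at pH 8.0 (Tris, Tween 20), after 15 min RT preincubation with compounds; 15-min fluorescence change normalized to controls and Hill-fitted.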

The subject of test [8] is Zika virus NS2B-NS3 protease (linked). As to the kind of experiment: 384 well plate NINDS AMC confirmatory qHTS for Zika virus inhibitors (AID 1347163). Note: potency is the fitted concentration of half-maximal effect; nearly all actives have a fitted effect of over 50% in size. In short, it runs like this:
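Linked protease 5/30/60 nM final; cpds up to 1 mM final, ~15 min preinc. Substrate Ac-VKTGKR-AMC 30 microM final. RT, dark, 25 min; FI ex 355/em 460; normalized to no-enzyme/no-inhibitor ctrls.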

For test [9], the system named is Zika virus NS2B-NS3 protease (linked construct). Put plainly: 384 well plate NINDS Rhodamine confirmatory qHTS for Zika virus inhibitors (AID 1347164). Note: potency is the fitted concentration of half-maximal effect; nearly all actives have a fitted effect of over 65% in size. In short, it runs like this:
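Compounds are incubated about 15 minutes with linked protease (5, 30 or 60 nM final). Rhodamine 110-tagged Ac-LKRR substrate (10 microM final) is added and fluorescence measured after 25 minutes.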

The nature of test [10]: HPAF-II Cancer Cell Toxicity qHTS against the NCATS CANVASS Library (AID 1347346). Note: % is set by controls: 0 for no effect and ±100 for the full control effect; nearly all actives have a fitted effect of over 55% in size. In short, it runs like this: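 Cytotoxicity in HPAF-II pancreatic cancer cells: 72 h treatment across 11 concentrations, ATP-based CellTiter-Glo luminescence endpoint.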
Test [11] is described as follows: OV-SAHO Cancer Cell Toxicity qHTS against the NCATS CANVASS Library (AID 1347348). Note: % is set by controls: 0 for no effect and ±100 for the full control effect; nearly all actives have a fitted effect of over 55% in size. In short, it runs like this:
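1000 cells/well seeded and rested 4 h at 37 °C before pin transfer of compounds in an 11-pnt series. Exposure 72 h at 37 °C/5% CO2; viability by CellTiter-Glo luminescence after 15 min at room temperature.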

A short description of test [12]: A2780 Cisplatin Sensitive Ovarian Cancer Cell Toxicity qHTS against the NCATS CANVASS Library (AID 1347353). Note: % is set by controls: 0 for no effect and ±100 for the full control effect; nearly all actives have a fitted effect of over 60% in size. In short, it runs like this:
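Seventy-two-hour exposure of cisplatin-sensitive A2780 ovarian cells to an 11-concentration qHTS series; cytotoxicity is inferred from loss of ATPLite luminescence. Bortezomib titration served as positive control.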

Test [13] in a line: UWB1.289-WTBRCA1 Cancer Cell Toxicity qHTS against the NCATS CANVASS Library (AID 1347354). Note: % is set by controls: 0 for no effect and ±100 for the full control effect. In short, it runs like this:
(§1)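 qHTS cytotoxicity: compounds tested in 11 concentrations on 1000 seeded cells per well over 72 h; bortezomib served as control; signal from CellTiter-Glo luminescence.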

Test [14] can be described thus: HEK-293 Cancer Cell Toxicity qHTS against the NCATS CANVASS Library (AID 1347355). Note: % is set by controls: 0 for no effect and ±100 for the full control effect; nearly all actives have a fitted effect of over 65% in size. In short, it runs like this: as §1
Test [15] is described as follows: HPAF-II 24hr Apoptosis Induction qHTS against the NCATS CANVASS Library (AID 1347356). Note: 0% is about no effect. In short, it runs like this:
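Apoptosis induction in HPAF-II pancreatic cancer cells is measured as caspase-3/7 luminescence after a 24-hour exposure to compounds.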

Test [16] in a line: HEK293 18hr Apoptosis Induction qHTS against the NCATS CANVASS Library (AID 1347357). Note: 0% is about no effect. In short, it runs like this: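 Luminescent caspase-3/7 signal is measured in HEK293 cells exposed for 18 hours to an 11-point concentration series; doxorubicin serves as the plate control.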
Test [17] in a line: HPAF-II 12hr Apoptosis Induction qHTS against the NCATS CANVASS Library (AID 1347358). Note: 0% is about no effect. The essentials:
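Apoptosis in HPAF-II pancreatic cancer cells is scored as caspase 3/7 luminescence following a 12-hour exposure to an 11-point compound series.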

Test [18] in a line: HEK293 24hr Apoptosis Induction qHTS against the NCATS CANVASS Library (AID 1347359). Note: 0% is about no effect. In short, it runs like this: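 HEK293 cells (500/well, DMEM + 10% FBS) were exposed to compounds in an 11-point series for 24 hours at 37 degrees C, then caspase-3/7 activity was read by Caspase-Glo DEVD luciferase luminescence after 15 min.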
Test [19] is described as follows: HPAF-II 18hr Apoptosis Induction qHTS against the NCATS CANVASS Library (AID 1347360). Note: 0% is about no effect. In short, it runs like this:
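Apoptosis was scored as caspase-3/7 activity in HPAF-II pancreatic cancer cells treated 18 hours with an 11-point concentration series.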

The nature of test [20]: HEK293 12hr Apoptosis Induction qHTS against the NCATS CANVASS Library (AID 1347361). Note: 0% is about no effect. The essentials:
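Apoptosis in HEK293 was scored as caspase-3/7 luminescence following 12 h treatment with a compound concentration series in qHTS format.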

On to `O=C(OC1Cc2c(O)cc(O)cc2OC1c1cc(O)c(O)c(O)c1)c1cc(O)c(O)c(O)c1` (configuration not stated), for which the molecule was called inactive in test [1], in test [2] and in test [15]. The activity change, negative = inhibition in test [3] (at 57.5 µM (top of the series)) is 7.9% (inactive). Besides, the max response came out at 1.63% in test [3] (measured here: cell count channel max response) and 13.6% in test [3] (measured here: lipid channel max response). Further, the Potency is 7.94 µM (active) in test [4]; 1.56 µM (active) in test [6]; 7.94 µM (active) in [7]; 15.8 µM (active) in [8]; 89.1 µM (active) in test [9]. Moreover, the Potency result in [5], in test [10], in [11], in test [12], in [13] and in [14] was “inactive” each time. The Potency entry in test [16], in test [17], in test [18], in [19] and in [20] was “inactive” in each case.
